# Experimental data published in the supplement of paper PMC10849652.
# Targets with a hit are over-represented here; the source holds about 7,900 in all. About 0.6% of all pairs of compound and target were hits. Unmarked numbers belong to inactive results.
# Experiments:
# Assay in all cases: log2 fold change, soluble protein after heating vs DMSO (PISA); higher = thermal stabilisation; K562 cells, 10 uM, 30 min; active = over 0.2 and 3.5 SD of the protein, either way, in both replicates (recomputed)
# [1] = compound: NC(=O)Nc1cc(-c2cccc(F)c2)sc1C(=O)N[C@H]1CCCNC1
# Method in brief: (§1)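 Thermal stability values are relative to control samples and come from duplicates. They are expressed as log2 fold changes. For measurement, K562 cells (2×10^6 cells/mL) received 10 μM compound for 30 min, and aliquots were heated for 3 min over 48°C-58°C, pooled, and extracted at 4°C in PBS with 0.5% NP-40. Soluble protein, the supernatant after 21,000xg for 90 min, was quantified by TMTpro 16plex LC-MS/MS with equalised channel sums.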
# [2] = compound: NC(=O)c1cnc(N[C@@H]2CCCC[C@@H]2N)nc1Nc1cccc(-n2nccn2)c1
# Method in brief: as §1
# [3] = compound: NC1(c2ccc(-c3nc4ccn5c(=O)[nH]nc5c4cc3-c3ccccc3)cc2)CCC1
# Method in brief: as §1
# [4] = compound: NCC(=O)Nc1ccc(-n2nc(C(F)(F)F)cc2-c2ccc3c(ccc4ccccc43)c2)cc1
# Method in brief: as §1
# [5] = compound: Nc1ccccc1NC(=O)c1ccc(CNC(=O)OCc2cccnc2)cc1 [entinostat]
# Method in brief: as §1
# [6] = compound: O=C(CCCCCCC(=O)Nc1ccccc1)NO [vorinostat]
# Method in brief: as §1
# [7] = compound: O=C(CCCCCCNC(=O)c1cnc(N(c2ccccc2)c2ccccc2Cl)nc1)NO [citarinostat]
# Method in brief: as §1
# [8] = compound: O=C(O)c1ccc2c(c1)nc(Nc1cccc(Cl)c1)c1ccncc12 [silmitasertib]
# Method in brief: as §1
# [9] = compound: O=C1NC(=O)C(c2cnc3ccccn23)=C1c1cn2c3c(cc(F)cc13)CN(C(=O)N1CCCCC1)CC2
# Method in brief: as §1
# [10] = compound: c1cc(OCCN2CCCCC2)cc(-c2n[nH]c3ccc(-c4nnc[nH]4)cc23)c1
# Method in brief: as §1
# [11] = compound: c1cn2cc(-c3ccc4cn[nH]c4c3)nc(Nc3ccc(N4CCOCC4)cc3)c2n1 [entospletinib]
# Method in brief: as §1
# UniProt P30519, sequence (P30519 whole entry, looked up): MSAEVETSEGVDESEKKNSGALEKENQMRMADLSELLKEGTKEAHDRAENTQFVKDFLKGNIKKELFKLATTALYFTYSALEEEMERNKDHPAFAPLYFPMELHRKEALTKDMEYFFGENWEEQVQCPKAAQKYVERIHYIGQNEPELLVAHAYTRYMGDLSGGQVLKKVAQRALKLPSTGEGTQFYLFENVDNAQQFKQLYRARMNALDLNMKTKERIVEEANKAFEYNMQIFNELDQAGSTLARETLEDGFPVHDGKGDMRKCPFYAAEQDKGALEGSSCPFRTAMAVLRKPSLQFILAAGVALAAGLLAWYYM
# UniProt Q9UBN7, sequence (Q9UBN7 whole entry, looked up): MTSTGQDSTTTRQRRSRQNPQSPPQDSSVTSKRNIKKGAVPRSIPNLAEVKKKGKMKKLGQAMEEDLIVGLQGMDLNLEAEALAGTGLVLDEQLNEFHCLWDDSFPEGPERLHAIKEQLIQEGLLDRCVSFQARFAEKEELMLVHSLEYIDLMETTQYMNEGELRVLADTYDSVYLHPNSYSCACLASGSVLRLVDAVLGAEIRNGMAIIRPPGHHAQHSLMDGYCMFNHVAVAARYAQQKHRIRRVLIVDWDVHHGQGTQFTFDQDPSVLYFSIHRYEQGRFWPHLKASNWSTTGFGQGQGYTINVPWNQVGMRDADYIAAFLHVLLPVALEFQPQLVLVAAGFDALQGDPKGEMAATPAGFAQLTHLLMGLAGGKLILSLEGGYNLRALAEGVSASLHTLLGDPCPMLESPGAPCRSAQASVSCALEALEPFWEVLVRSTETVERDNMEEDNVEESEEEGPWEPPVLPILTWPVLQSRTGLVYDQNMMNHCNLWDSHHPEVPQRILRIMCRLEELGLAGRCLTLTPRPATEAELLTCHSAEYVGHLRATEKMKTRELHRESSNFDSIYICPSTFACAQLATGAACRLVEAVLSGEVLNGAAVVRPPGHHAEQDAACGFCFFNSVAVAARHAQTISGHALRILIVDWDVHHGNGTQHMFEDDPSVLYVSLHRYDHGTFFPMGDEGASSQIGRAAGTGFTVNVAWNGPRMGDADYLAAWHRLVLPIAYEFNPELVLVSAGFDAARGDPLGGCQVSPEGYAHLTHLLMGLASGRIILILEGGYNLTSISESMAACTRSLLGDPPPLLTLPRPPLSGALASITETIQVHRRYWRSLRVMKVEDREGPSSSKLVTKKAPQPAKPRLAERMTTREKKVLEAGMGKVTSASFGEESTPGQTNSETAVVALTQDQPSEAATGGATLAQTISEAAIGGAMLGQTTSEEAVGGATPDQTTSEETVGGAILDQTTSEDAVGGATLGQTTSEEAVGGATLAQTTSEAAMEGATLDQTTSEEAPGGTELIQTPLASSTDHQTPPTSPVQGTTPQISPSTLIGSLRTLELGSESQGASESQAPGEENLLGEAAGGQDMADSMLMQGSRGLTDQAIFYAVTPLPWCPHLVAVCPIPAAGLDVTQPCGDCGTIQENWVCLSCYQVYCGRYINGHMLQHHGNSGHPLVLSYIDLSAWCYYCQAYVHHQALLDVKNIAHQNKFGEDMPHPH
# UniProt P13807, sequence (P13807 whole entry, looked up): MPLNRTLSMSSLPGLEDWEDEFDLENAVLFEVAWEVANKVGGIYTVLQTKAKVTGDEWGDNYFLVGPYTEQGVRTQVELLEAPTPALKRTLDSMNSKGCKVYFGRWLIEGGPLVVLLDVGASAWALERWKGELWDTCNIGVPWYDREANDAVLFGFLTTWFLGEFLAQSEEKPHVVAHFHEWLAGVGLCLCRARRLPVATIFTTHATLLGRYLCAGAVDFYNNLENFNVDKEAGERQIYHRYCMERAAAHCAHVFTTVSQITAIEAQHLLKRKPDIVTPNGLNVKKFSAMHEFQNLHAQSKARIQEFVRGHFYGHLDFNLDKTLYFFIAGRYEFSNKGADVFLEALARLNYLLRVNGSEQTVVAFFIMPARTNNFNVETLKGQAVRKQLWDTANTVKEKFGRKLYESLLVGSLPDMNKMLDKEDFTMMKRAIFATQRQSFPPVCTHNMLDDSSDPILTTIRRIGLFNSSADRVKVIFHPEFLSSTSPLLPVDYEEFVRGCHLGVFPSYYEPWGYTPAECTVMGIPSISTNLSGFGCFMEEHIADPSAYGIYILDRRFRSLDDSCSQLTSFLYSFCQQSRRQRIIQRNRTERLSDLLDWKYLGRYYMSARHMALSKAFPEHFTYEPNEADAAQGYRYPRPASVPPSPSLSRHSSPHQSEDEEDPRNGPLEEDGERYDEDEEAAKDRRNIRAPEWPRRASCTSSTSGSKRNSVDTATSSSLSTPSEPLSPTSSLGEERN
# UniProt Q9BYC5, sequence (Q9BYC5 whole entry, looked up): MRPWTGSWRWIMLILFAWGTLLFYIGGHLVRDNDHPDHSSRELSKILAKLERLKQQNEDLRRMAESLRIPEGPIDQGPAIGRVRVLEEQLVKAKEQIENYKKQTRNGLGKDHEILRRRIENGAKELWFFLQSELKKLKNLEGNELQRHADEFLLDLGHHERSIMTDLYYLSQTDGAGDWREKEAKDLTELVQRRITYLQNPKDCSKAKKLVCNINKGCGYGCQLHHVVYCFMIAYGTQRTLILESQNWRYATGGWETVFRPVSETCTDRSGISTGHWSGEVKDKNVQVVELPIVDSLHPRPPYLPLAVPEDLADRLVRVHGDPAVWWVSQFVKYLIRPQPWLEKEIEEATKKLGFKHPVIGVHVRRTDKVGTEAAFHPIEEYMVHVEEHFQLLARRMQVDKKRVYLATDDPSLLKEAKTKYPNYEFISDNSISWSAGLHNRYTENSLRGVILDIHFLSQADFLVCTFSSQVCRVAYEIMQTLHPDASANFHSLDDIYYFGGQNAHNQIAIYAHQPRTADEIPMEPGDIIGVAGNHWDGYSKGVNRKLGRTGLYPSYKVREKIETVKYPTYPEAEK
# UniProt Q86YM7, sequence (Q86YM7 whole entry, looked up): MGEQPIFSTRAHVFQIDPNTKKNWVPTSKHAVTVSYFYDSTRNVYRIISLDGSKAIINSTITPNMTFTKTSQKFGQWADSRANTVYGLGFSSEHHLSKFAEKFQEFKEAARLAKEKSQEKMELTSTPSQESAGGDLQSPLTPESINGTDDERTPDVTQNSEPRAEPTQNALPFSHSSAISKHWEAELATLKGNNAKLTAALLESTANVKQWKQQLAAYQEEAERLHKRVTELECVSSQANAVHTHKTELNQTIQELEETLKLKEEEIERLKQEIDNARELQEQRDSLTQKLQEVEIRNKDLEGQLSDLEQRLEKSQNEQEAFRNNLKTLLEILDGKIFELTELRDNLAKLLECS
# UniProt P46976, sequence (P46976 whole entry, looked up): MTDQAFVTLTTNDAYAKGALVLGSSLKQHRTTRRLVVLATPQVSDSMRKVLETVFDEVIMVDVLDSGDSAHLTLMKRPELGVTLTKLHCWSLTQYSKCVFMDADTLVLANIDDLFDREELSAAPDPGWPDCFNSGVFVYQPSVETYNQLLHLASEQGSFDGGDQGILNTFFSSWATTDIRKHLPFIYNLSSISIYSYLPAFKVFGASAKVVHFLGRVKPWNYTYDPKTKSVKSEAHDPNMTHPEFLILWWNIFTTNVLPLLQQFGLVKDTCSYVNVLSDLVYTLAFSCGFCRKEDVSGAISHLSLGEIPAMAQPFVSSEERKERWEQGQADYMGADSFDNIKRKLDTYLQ
# UniProt P55084, sequence (P55084 whole entry, looked up): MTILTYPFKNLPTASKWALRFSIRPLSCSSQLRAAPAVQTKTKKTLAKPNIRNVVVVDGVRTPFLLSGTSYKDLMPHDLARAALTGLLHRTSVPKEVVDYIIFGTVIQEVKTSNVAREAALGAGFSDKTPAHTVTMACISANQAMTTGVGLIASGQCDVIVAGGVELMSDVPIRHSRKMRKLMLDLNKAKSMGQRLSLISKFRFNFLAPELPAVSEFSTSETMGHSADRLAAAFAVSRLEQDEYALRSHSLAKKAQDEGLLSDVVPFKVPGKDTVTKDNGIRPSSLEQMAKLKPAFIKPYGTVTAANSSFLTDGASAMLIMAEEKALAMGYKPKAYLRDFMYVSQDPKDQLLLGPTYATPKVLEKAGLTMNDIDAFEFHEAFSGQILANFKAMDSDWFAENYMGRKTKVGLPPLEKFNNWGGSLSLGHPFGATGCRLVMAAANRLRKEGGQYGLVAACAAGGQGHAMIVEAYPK
# UniProt P08754, sequence (P08754 whole entry, looked up): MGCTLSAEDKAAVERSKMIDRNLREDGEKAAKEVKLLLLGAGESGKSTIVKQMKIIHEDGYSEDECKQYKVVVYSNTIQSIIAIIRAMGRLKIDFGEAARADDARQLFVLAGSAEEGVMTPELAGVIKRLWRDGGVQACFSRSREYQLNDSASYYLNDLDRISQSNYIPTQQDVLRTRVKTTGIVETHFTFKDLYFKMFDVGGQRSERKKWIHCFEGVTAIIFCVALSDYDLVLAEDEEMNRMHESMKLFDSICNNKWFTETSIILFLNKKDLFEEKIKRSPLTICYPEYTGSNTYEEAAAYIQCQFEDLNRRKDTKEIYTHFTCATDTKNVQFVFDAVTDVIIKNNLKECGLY
# UniProt P63218, sequence (P63218 whole entry, looked up): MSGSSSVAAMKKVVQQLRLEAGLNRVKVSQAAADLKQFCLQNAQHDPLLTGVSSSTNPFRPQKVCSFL
# UniProt Q49A26, sequence (Q49A26 whole entry, looked up): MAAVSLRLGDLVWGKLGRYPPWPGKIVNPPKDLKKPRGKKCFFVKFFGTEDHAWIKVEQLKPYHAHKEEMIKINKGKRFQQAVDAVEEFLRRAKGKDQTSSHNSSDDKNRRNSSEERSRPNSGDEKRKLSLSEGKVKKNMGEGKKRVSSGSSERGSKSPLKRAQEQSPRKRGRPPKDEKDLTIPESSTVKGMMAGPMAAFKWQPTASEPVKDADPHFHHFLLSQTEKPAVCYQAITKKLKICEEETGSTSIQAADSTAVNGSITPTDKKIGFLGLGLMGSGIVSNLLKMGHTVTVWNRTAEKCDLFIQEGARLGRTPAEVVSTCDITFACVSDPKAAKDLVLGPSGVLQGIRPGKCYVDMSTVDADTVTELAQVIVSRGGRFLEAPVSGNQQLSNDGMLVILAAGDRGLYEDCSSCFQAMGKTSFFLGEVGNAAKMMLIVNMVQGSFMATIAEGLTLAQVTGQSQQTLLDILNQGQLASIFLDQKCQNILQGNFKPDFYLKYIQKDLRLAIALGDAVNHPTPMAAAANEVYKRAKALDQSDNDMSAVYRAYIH
Target,log2 fold change [1],log2 fold change [2],log2 fold change [3],log2 fold change [4],log2 fold change [5],log2 fold change [6],log2 fold change [7],log2 fold change [8],log2 fold change [9],log2 fold change [10],log2 fold change [11]
HIP1 (UniProt O00291),-0.038,0.035,0.032,0.038,-0.061,-0.013,0.072,-0.123,-0.146,0.06,-0.04
FOXK1 (UniProt P85037),0.497,0.201,0.38,0.096,0,-0.15,0.023,0.512,-1.33 (active),-0.031,0.262
IDH3A (UniProt P50213),0,-0.033,-0.062,-0.005,-0.025,-0.029,0.023,-0.034,-0.021,0.011,-0.024
GALK1 isoform 2 (UniProt P51570),0.357 (active),0.066,-0.087,0.141,0.171,0.094,0.111,-0.063,0.049,0.11,-0.103
IFRD2 isoform 2 (UniProt Q12894),-0.044,-0.279,0.003,0.11,-0.2,-0.244,-0.028,0.276,-0.008,0.046,0.29
FECH isoform 2 (UniProt P22830),-0.031,0.171,0.288,0.021,-0.01,-0.228,-0.031,-0.035,0,0.38,0.471
GAB2 (UniProt Q9UQC2),-0.087,-0.268,-0.081,0.018,0.127,0.151,0.182,-0.175,-0.095,-0.21,0.046
HAUS4 (UniProt Q9H6D7),0.067,-0.165,0.229,-0.089,0.12,0.01,-0.106,0.095,0.088,-0.08,0.147
GOLPH3 (UniProt Q9H4A6),0.041,-0.082,0.009,0,0.022,0.014,0.071,-0.013,0,-0.043,-0.016
FANCI (UniProt Q9NVI1),0.139,-0.069,-0.281 (active),-0.08,0.083,0.112,0.099,-0.089,0.033,-0.045,-0.013
HMGN1 (UniProt P05114),0,0.024,0.144,0.03,-0.053,-0.048,-0.096,0.037,-0.003,-0.023,0.089
HBZ (UniProt P02008),0.03,-0.042,0,0.026,0.059,-0.022,0.027,-0.019,-0.055,-0.018,0.009
FUT8 (UniProt Q9BYC5),-0.022,0.094,-0.107,-0.014,0.042,-0.001,0.108,0.013,-0.146,0.027,-0.048
HRAS (UniProt P01112),0.103,0.233,0.071,0.366 (active),-0.012,-0.009,-0.067,0.003,0,0.007,0.027
GLYR1 (UniProt Q49A26),-0.023,0.034,-0.032,0.112,-0.049,0.027,0.011,-0.015,-0.009,-0.135,0.041
HK2 (UniProt P52789),0.003,-0.012,-0.059,0.016,0.022,0.048,0.046,-0.021,-0.065,-0.059,-0.54 (active)
HADHA (UniProt P40939),-0.035,0.033,0.131,0.125,0.045,-0.059,0.018,-0.1,1.01 (active),-0.007,0.01
GNB2 (UniProt P62879),-0.073,-0.012,0.022,-0.014,-0.037,-0.047,-0.01,0.028,-0.075,-0.049,0.038
HMOX2 (UniProt P30519),-0.022,-0.028,-0.094,-0.026,0.018,0.029,0.023,0,0.013,-0.03,0.014
GABARAPL2 (UniProt P60520),-0.036,-0.088,-0.145,-0.079,-0.011,0.063,0.041,-0.049,-0.048,0.015,-0.032
GSTP1 (UniProt P09211),-0.044,-0.01,-0.056,0.001,-0.006,-0.012,0.034,-0.038,-0.005,-0.013,-0.03
HADHB (UniProt P55084),-0.079,0.021,0.104,0.078,0.014,0,0.037,-0.115,0.716 (active),-0.056,0.006
GTPBP6 (UniProt O43824),-0.052,-0.066,0.017,-0.003,-0.019,-0.1,0.093,-0.115,0.086,-0.011,-0.092
FHOD1 (UniProt Q9Y613),-0.075,-0.042,0.179,0.051,-0.103,0.034,-0.073,0.177,0.23,-0.085,0.209
FEN1 (UniProt P39748),-0.022,-0.154,-0.28,-0.157,0.034,0.246,0.111,-0.1,-0.129,0.035,-0.051
GPX4 (UniProt P36969),-0.006,0.079,-0.052,0.032,-0.107,-0.082,-0.391 (active),0.004,-0.006,-0.049,0.02
H2AFX (UniProt P16104),0.054,0.245,0.441,0.041,0.132,0.216,-0.035,0.08,0.077,-0.083,-0.005
GCDH (UniProt Q92947),0.015,0.031,0.052,0.006,-0.002,0.103,0.025,-0.05,-0.019,0.009,-0.026

Target,log2 fold change [1],log2 fold change [2],log2 fold change [3],log2 fold change [4],log2 fold change [5],log2 fold change [6],log2 fold change [7],log2 fold change [8],log2 fold change [9],log2 fold change [10],log2 fold change [11]
GTF3C4 (UniProt Q9UKN8),-0.015,-0.012,-0.077,-0.04,0.024,-0.103,0.04,0.03,-0.013,-0.019,-0.052
HSPA8 (UniProt E9PK54),0.015,0.023,-0.071,-0.136,0.061,-0.064,0.068,0.028,0.093,-0.027,-0.212
GNPAT (UniProt O15228),0.02,-0.008,-0.066,0,0.021,-0.008,0.041,-0.041,-0.061,-0.02,0.003
HMGN2 (UniProt P05204),0.071,0.07,0.139,0.027,-0.092,-0.225,-0.129,0.02,0.067,0.151,0.111
GSTO1 (UniProt P78417),-0.015,-0.002,0.022,0.001,-0.022,0.058,0.039,-0.047,0.018,-0.022,-0.046
FBXO3 (UniProt Q9UK99),-0.034,-0.013,-0.202,-0.013,-0.039,0.011,0.016,-0.003,0.001,-0.12,0.013
GTF3A (UniProt Q92664),-0.04,-0.095,0.046,-0.098,-0.013,0.026,0.06,0.043,0.011,-0.072,0.033
HRC (UniProt P23327),-0.161,0.005,-0.02,-0.056,-0.114,-0.128,-0.011,0.013,0.023,-0.026,0.032
FKBP4 (UniProt Q02790),0.005,-0.071,-0.114,-0.053,0.039,0.035,0.072,0.01,-0.02,-0.029,-0.019
HDGFL2 (UniProt Q7Z4V5),-0.273 (active),-0.05,-0.022,-0.052,-0.139,0.024,-0.032,0.033,-0.093,-0.018,-0.008
GNAI3 (UniProt P08754),-0.016,0.022,-0.046,0.003,-0.04,-0.016,-0.018,0.052,-0.027,-0.076,0.038
IFI30 (UniProt P13284),0.035,0.127,-0.048,0.083,-0.052,0.03,0.059,-0.052,0.128,-0.028,-0.032
FOXO3 (UniProt O43524),-0.395,-0.089,-0.025,-0.072,-0.063,0.222,0.002,-0.136,-0.046,0.035,-0.107
H2AZ1 (UniProt P0C0S5),0.067,0.258,0.444,-0.038,0.135,0.19,-0.058,0,0.086,-0.032,-0.001
IFRD1 (UniProt O00458),-0.035,-0.275,-0.058,-0.009,-0.08,-0.25,-0.035,0.175,0.022,-0.016,0.243
HOMER1 (UniProt Q86YM7),0.058,0.007,-0.014,0.032,0.049,0.059,0.013,0.119,0.013,0.024,0.056
GYS1 (UniProt P13807),-0.05,-0.027,0.05,0.091,-0.077,-0.125,-0.103,0.05,-0.002,-0.301,0.782 (active)
HPCAL1 (UniProt P37235),0.033,-0.014,-0.152,-0.032,0.006,-0.018,0.032,0.028,-0.03,-0.032,0.023
FIS1 (UniProt Q9Y3D6),-0.013,0.075,0.002,0.133,-0.004,-0.027,0.051,-0.017,-0.03,-0.006,0.038
GYG1 (UniProt P46976),0.012,-0.017,0.075,0.134,-0.019,-0.056,-0.011,0.049,0.037,-0.057,0.643 (active)
HDAC6 (UniProt Q9UBN7),0.002,-0.04,0.054,0.001,-0.053,0.86 (active),0.747 (active),0.009,0.004,0.064,0.034
GAPVD1 isoform 6 (UniProt Q14C86),0.009,-0.077,-0.139,-0.073,0.049,0.063,0.087,0.124,0.003,-0.048,0.045
HSPA8 (UniProt P11142),-0.006,0.011,0.018,0.012,-0.009,-0.01,-0.026,-0.015,0.003,-0.034,0.043
GNG5 (UniProt P63218),-0.029,0.071,0.056,0.086,0.082,-0.127,-0.021,0.017,-0.156,-0.057,0.062
HNRNPUL2 (UniProt Q1KMD3),-0.04,0.02,0.153,0.017,-0.026,-0.004,-0.077,0.046,0.15,-0.104,0.007
GBF1 (UniProt Q92538),-0.026,-0.012,-0.122,-0.058,0.053,0.144,0.124,-0.018,-0.001,-0.023,-0.005
HNRNPF (UniProt P52597),-0.015,0.014,-0.11,-0.027,0.137,0.154,0.07,0.074,-0.104,-0.048,0.046
